The source of these data is PubChem BioAssay AID463173 (ICCB-Longwood Screening Facility, Harvard Medical School, 2010).

Screen size: about 52,000 compounds; about 4,300 (8.3%) were called active. Many of the other results were omitted from the sample, so actives are more common in it than they were. Unmarked numbers belong to inactive results. No stated cut-off is given here; in the data, active means survival mostly below about 52% (no sharp cut-off); inactive means mostly above about 56%.

The test system of this assay is DeltatarO mutant. Put plainly: growth inhibition of S. aureus wild type versus tarO mutant, primary screen, teichoic acid synthesis inhibitors, RN4220, OD600 (AID 463173). The conditions noted are these: OD600, 18 h, hits give low values, screened at 18.75 µg/mL (by protocol).
As to `CCOC(=O)c1c(C)oc2c1cc(NS(=O)(=O)c1ccc(C)cc1)c1ccccc12`, the survival was 56%.
As for `O=C(c1cc2ccccc2oc1=O)N(Cc1ccc(F)cc1)Cc1ccco1`, the survival is 41% (active).
The same measure for `CCn1cc(C(=O)OCC(=O)Nc2cccc(C(C)=O)c2)c(=O)c2ccc(C)nc21`: 84%; for `COc1ccc(CNC(=O)CSc2ncc(S(=O)(=O)c3ccc(Br)cc3)c(=O)[nH]2)cc1`: 62%; for `CCOc1ccc(NC(=O)c2ccc3c(SCC(=O)O)c4c(nc3c2)CCC4)cc1`: 90%.
Next, `CCCNC(=O)CCn1nc(-c2ccccc2)c2ccccc2c1=O`: 70%.
The same measure for `O=C(COc1ccccc1[N+](=O)[O-])Nc1cccc(-c2nc3ccccc3s2)c1`: 65%; for `O=C(/C=C/c1cn(CC(O)CN2CCCCCC2)c2ccccc12)c1ccccc1` (stereo not drawn): 49%.
As to `COc1cc(Cl)c(C)cc1NC(=O)CCn1c(=O)c2cccn2c2cccnc21`, the survival is 83%.
Next, `Cc1ccc(S(=O)(=O)Cc2nc(-c3ccc(C(=O)NCCCOC(C)C)cc3)oc2C)cc1`: 72%; `CCCc1cc(C(=O)Nc2c(C)nn(Cc3ccc(Cl)c(Cl)c3)c2C)no1`: 56%.
The same measure for `CCN(CC)C(=O)c1sc2c(c1C)c(=O)n(-c1ccc(C)c(C)c1)c(=O)n2Cc1cc(=O)n2ccccc2n1`: 84%; for `Cc1cccc2cc(CN(CCO)S(=O)(=O)c3ccc(Cl)cc3)c(=O)[nH]c12`: 82%.
Next, `COc1ccc(CNC(=O)c2ccc(Cn3c(=O)c4cccn4c4cccnc43)cc2)c(OC)c1`: 58% (active).
For the molecule `CCOc1ccc(CNC(=O)CCn2c(=O)c3cccn3c3ccc(F)cc32)cc1`, the survival was 45% (active).
For `O=C(Nc1ccc(F)cc1)c1csc2c1CCCCC2`, the survival was 63%.
Take `Cc1csc2nc(-c3cccc(NS(C)(=O)=O)c3)cn12`: the survival is 88%.
The same measure for `COc1ccc(-c2nc(CSCC(=O)N3CCN(c4cccc(C)c4C)CC3)c(C)o2)cc1OC`: 49%.
Next, `O=C(CN1C(=O)C2CCCCN2c2ccc(C(=O)N3CCCC3)cc21)NCc1ccccc1F` (stereo not drawn): 99%; `N#C/C(=C/c1ccc(-c2ccc(S(N)(=O)=O)cc2)o1)C(=O)Nc1cc(Cl)ccc1Cl`: 46%.
The same measure for `CCCCSc1ncnc2c1c(-c1ccccc1)cn2-c1cccc(F)c1`: 78%; for `N#C/C(=C\c1ccc(-c2cc(Cl)ccc2Cl)o1)C(=O)Nc1ccccc1C(=O)O`: 37% (active); for `COc1ccc(NC(=O)c2c(NC(=O)c3cccc(C)c3)sc3c2CCCC3)cc1`: 75%.
As for `CC(=O)N1c2ccc(S(=O)(=O)NCC3CCC(C(=O)NCCC(C)C)CC3)cc2CC1C` (stereo not drawn), the survival is 102%.
Next, `COc1ccc(C(=O)NCCn2cc(SCc3cccc(F)c3)c3ccccc32)cc1OC`: 52%; `COc1ccc(CNC(=O)CCNS(=O)(=O)c2ccc3c(c2)CCCC(=O)N3)cc1`: 119%.
The same measure for `Cc1ccc(C)c(N(C)C(=O)CCNC(=O)Cn2cnc3ccccc3c2=O)c1`: 69%; for `CCOC(=O)C1CCN(C(=O)c2nn(-c3ccc(OC)c(Cl)c3)c(=O)c3c2c2ccccc2n3C)CC1`: 76%.
In the case of `CCN1CCN(c2c(S(=O)(=O)c3ccccc3)cnc3ccc(Cl)cc23)CC1`, the survival was 124%.
Next, `Cc1nc(SCC(=O)OCN2C(=O)c3ccccc3C2=O)n[nH]1`: 80%; `O=C(O)c1ccc(C2Nc3ccccc3-c3nnc(SCc4ccc(Cl)cc4)nc3O2)cc1` (stereo not drawn): 85%.
Turning to `CCOC(=O)c1sc(NC(=O)C(C)Sc2nc(-c3ccccc3)cc(C(F)(F)F)n2)c(C(=O)OC)c1C` (stereo not drawn), the survival is 159%.
Next, `COC(=O)c1sc2cccc(F)c2c1S(=O)(=O)Nc1ccc(C)cc1Cl`: 91%.
The same measure for `O=C(CSc1nnc(-c2ccccc2)c(-c2ccccc2)n1)Nc1ccccc1Cl`: 75%; for `CC(C)(C)OC(=O)N1C(C(=O)O)CSC1c1cccc(Br)c1` (stereo not drawn): 101%.
`CC1CCN(S(=O)(=O)c2cc3c4c(c2)CC(=O)N4CCC3)CC1`: the survival was 102%.
Next, `Cc1ccc(OCC(=O)Nc2cccc(-c3nc4ccccc4s3)c2)cc1`: 47% (active).
The same measure for `Cc1cccc(NC(=O)c2c(NC(=O)c3ccccc3)sc3c2CCC3)c1`: 72%; for `CCOC(=O)/C(C)=C1\NC(C)(C)Cc2ccccc21`: 92%; for `Cc1nnc(NC(=O)CSc2nccn2Cc2ccc(F)cc2)s1`: 0% (active).
The same measure for `CCOc1ccc(OCC)c(Nc2nc3ccc(Cl)cc3n3cnnc23)c1`: 65%; for `Cc1ccc2c(c1)C(c1ccc(F)cc1)N(C(=O)C(C)C)CC(=O)N2` (stereo not drawn): 82%.
For the molecule `COc1cccc(-n2nnc(-c3nc(-c4ccccc4F)no3)c2C)c1`, the survival was 84%.
Consider `Nc1c(C(=O)Nc2ccccc2Cl)c2ccccn2c1C(=O)c1ccc(Cl)cc1`, for which the survival is 80%.
The same measure for `COc1ccc(C)cc1NC(=O)c1cc(S(=O)(=O)NCCC2=CCCCC2)ccc1F`: 105%; for `CC(=O)c1ccc(-n2c(CCC(=O)O)ccc2-c2cccs2)cc1`: 65%; for `COc1cc(-c2noc(CCC(=O)Nc3cc(C)ccc3C)n2)cc(OC)c1OC`: 81%.
The same measure for `COc1ccc(OCC(=O)N(Cc2ccc(C)o2)C2CCS(=O)(=O)C2)cc1` (stereo not drawn): 85%.
Next, `CC(=O)c1cccc(NC(=O)C(C)n2c(=O)cc(-c3ccccc3)c3c(C)nn(C)c32)c1` (stereo not drawn): 102%; `COc1cc(CNCCSc2nnnn2C)ccc1OCc1ccc(F)cc1`: 122%; `Oc1ccc(-c2nc3ccc(Cl)cn3c2Nc2ccc(Cl)cc2)cc1`: 16% (active).
In the case of `Cc1ccc(CNC(=O)c2c(Nc3ccccc3C)sc(C(=O)c3ccc(F)cc3)c2N)cc1`, the survival was 20% (active).
The same measure for `O=C(CSc1ncn(-c2ccccc2)n1)NC1CCCCC1`: 61%; for `Cc1ccc(S(=O)(=O)NCCc2cn3ccsc3n2)cc1`: 64%.
Next, `O=C(C1COc2ccccc2O1)N(Cc1cccnc1)c1nc2c(F)cccc2s1` (stereo not drawn): 84%; `COc1cccc(-c2nc(SCC(=O)Nc3ccc4c(c3)OCCO4)c(-c3ccccc3)[nH]2)c1`: 54%; `CCC(C)Sc1oc(-c2ccco2)nc1S(=O)(=O)c1ccc(C)cc1` (stereo not drawn): 18% (active).
Next, `Cc1cccc(OCc2nnc(SC(C)C(=O)O)n2Cc2ccccc2)c1` (stereo not drawn): 103%.
